Experimental data published in PubChem BioAssay AID588591 (National Center for Advancing Translational Sciences (NCATS), 2011).
Values joined by “and” are separate entries in the source; they are usually repeats but may differ in a detail not shown here. Identical values can stand only once. The whole screen tested about 390,000 compounds, of which about 4,700 (1.2%) were called active. Inconclusive results (about 4%) are left out. Calls follow the shape of the dose curve; as a rule, active = well fitted inhibition curve with a large enough effect; inconclusive = small, poorly fitted or top-dose-only effect, or another doubt; inactive = no such curve, though single readings can be large or run the other way. For the sample, actives were picked, then their nearest neighbours and some compounds at random. Some compounds were tested as several samples or in several runs, with calls that do not always agree.

target: DNA polymerase eta (Homo sapiens) (UniProt Q9Y253); experiment: qHTS for Inhibitors of Polymerase Eta; conditions: recombinant Pol eta, fluorescent DNA replication assay; series mostly up to 114 µM; activity change, negative = inhibition: at the top concentration
Sequence (Q9Y253 whole entry, looked up): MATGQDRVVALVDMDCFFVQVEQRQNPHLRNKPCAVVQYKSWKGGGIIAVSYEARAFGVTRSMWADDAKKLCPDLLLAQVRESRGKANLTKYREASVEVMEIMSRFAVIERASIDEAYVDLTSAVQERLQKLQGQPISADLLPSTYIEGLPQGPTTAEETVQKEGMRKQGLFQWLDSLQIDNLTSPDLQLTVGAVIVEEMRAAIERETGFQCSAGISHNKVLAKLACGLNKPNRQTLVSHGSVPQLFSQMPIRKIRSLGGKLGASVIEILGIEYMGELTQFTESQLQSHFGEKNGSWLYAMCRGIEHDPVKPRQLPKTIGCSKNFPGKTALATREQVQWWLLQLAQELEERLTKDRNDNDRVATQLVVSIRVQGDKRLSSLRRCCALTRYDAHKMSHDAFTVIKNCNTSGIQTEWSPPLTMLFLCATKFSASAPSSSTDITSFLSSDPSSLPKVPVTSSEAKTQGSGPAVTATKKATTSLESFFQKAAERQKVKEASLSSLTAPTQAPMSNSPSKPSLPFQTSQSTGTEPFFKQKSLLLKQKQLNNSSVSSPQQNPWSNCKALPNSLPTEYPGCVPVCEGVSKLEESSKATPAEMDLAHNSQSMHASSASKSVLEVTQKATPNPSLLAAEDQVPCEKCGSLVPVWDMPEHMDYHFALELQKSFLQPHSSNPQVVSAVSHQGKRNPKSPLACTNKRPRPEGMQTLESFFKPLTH
Method in brief: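 Fluorescent replication assay: 50 nM final substrate added after a 15 min room-temperature compound preincubation with 10 nM enzyme. Signal taken at 0 min and again at 10 min.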
% is scaled to controls: 0 for no effect and ±100 for the full control effect; potency is read from the fitted curve at half-maximal effect.

| Structure (SMILES) | activity change, negative = inhibition | Potency |
| --- | --- | --- |
| CCC(=O)N1CCc2cc(S(=O)(=O)NC(Cc3ccccc3)C(=O)NCc3ccc(C)cc3)ccc21 (stereo not drawn) | -8.28% (inactive) | – |
| CN(Cc1ccccc1)S(=O)(=O)c1ccc(F)c(C(=O)Nc2cccc(Cl)c2Cl)c1 | 5.44% (inactive) | – |
| COc1cc(Cl)ccc1Nc1ncc(C(=O)N2CCN(c3ccccc3OC)CC2)c2ccccc12 | -7.62% (inactive) | – |
| O=C(CN1CCCCCC1)Nc1ccc(Br)cc1[N+](=O)[O-] | -11% (inactive) | – |
| O=C(Nc1ccc(F)cc1F)c1ccc2c(=O)n3c(nc2c1)CCCCC3 | 7.2% (inactive) | – |
| COc1ccc(CCC(=O)NCc2ccc3c(c2)CCN3C(=O)c2ccc(F)cc2)cc1 | -11.5% (inactive) | – |
| Cc1c(C(=O)N2CCCC2)oc2c1-c1nn(CC(=O)NCc3ccc(OC(C)C)cc3)cc1CC2 | -18.6% (inactive) | – |
| CC1CCN(C(=O)COC(=O)CCC(=O)c2cccs2)CC1 | -13.2% (inactive) | – |
| Cc1cccc(C(C)C)c1NC(=O)C(NS(=O)(=O)c1cccc2nsnc12)c1ccccc1 (stereo not drawn) | -7.33% (inactive) | – |
| COc1cc(/C=C2/C(=O)NN(c3ccc(F)cc3)C2=O)cc([N+](=O)[O-])c1O | – | 44.7 µM (active) |
| NS(=O)(=O)c1cc(C(=O)OCC(=O)NNC(=O)c2ccccc2)ccc1Cl | -1.41% (inactive) | – |
| CCOC(=O)c1c(C)[nH]c(CCC(=O)NCCCN2CCN(c3cc(C)ccc3C)CC2)c1C | -20.8% (inactive) | – |
| Cc1ccc(O)c(/C=N/NC(=O)COc2ccc3c(C)cc(=O)oc3c2)c1 | – | 50.1 µM (active) |
| COc1ccc(Cn2ccnc2SCC(=O)Nc2ccc3c(c2)OCO3)cc1 | -9.75% (inactive) | – |
| Cc1oc2c(C)c3oc(=O)c(CC(=O)N[C@@H](CC(C)C)C(=O)N[C@@H](Cc4ccccc4)C(=O)O)c(C)c3cc2c1C | – | 20 µM (active) |
| CCOc1ccc(NC(=O)c2ncoc2-c2ccco2)cc1 | -22.9% (inactive) | – |
| Cc1ccccc1NC(=O)CN1C(=O)C(C)(C)c2ccccc21 | -20.7% (inactive) | – |
| Cc1ccc(-n2ncc3c(=O)n(Cc4cccc(C(F)(F)F)c4)cnc32)cc1C | -8.19% (inactive) | – |
| N#C/C(=C\c1ccc(O)c(O)c1)C(=O)NCc1ccccc1 | – | inactive and 11.2 µM (active) |
| Cc1nc2ccc(S(=O)(=O)N(CC(=O)Nc3ccc(F)cc3)Cc3ccccc3)cc2s1 | -16.1% (inactive) | – |
| O=C(CN1CCN(S(=O)(=O)/C=C/c2ccccc2)CC1)NC(=O)NCc1ccco1 | – | 79.4 µM (active) |
| COc1cccc2c1cc1c(=O)n(CC(=O)N3CCN(c4cccc(Cl)c4)CC3)nc(C)n12 | 11.2% (inactive) | – |

| Structure (SMILES) | activity change, negative = inhibition | Potency |
| --- | --- | --- |
| O=Cc1ccc(OCc2cn3ccccc3n2)cc1 | -5.21% (inactive) | – |
| Cn1c(=O)oc2cc(S(=O)(=O)CCC(=O)NCCc3ccc(Cl)cc3)ccc21 | -13.5% (inactive) | – |
| Cc1ccc(C(=O)NCCSc2c(C)[nH]c3ccccc23)cc1C | -23.4% (inactive) | – |
| C1=C(N2CCOCC2)/C(=C/c2nc3ccccc3[nH]2)CC1 | – | 20 µM (active) |
| Cc1cccc(N2CCN(c3ccc(C(N)=O)cc3[N+](=O)[O-])CC2)c1C | -7.46% (inactive) | – |
| COc1ccc(-c2nc3c(c(SCC(=O)Nc4ccc(C(=O)O)cc4)n2)Cc2ccccc2O3)cc1 | – | 7.94 µM (active) |
| CC(=O)c1ccc(NC(=O)c2nc(-c3ccc(C)cc3)n3c2CCCCC3)cc1 | -12.9% (inactive) | – |
| Cc1ccc(CN2CCC(CNC(=O)c3cnn(-c4ccccc4Cl)c3C3CCN(C(=O)OC(C)(C)C)CC3)CC2)cc1 | -19.5% (inactive) | – |
| Cc1ccc(/C=C(\C#N)C(=O)Nc2cc(C)ccc2C)cc1 | -7.43% (inactive) | – |
| Cc1cc(C)cc(NC(=O)Cc2csc(C)n2)c1 | -1.34% (inactive) | – |
| COc1ccccc1CNC(=O)c1ccc(CS(=O)c2ccccc2Cl)o1 (stereo not drawn) | -22.6% (inactive) | – |
| CC1CCN(c2ccc(C(=O)NCc3ccc4c(c3)OCO4)cc2[N+](=O)[O-])CC1 | -26.9% (inactive) | – |
| CC(=O)c1c(C)[nH]c(C(=O)COc2ccc3c(C)cc(=O)oc3c2)c1C | -17.7% (inactive) | – |
| COc1cc(C(=O)NCCc2csc3nc(-c4ccccc4C)nn23)cc(OC)c1OC | -18.8% (inactive) | – |
| CC(C)(C)C1CCc2c(sc(NC(=O)c3ccccc3F)c2C(=O)N2CCCCC2)C1 (stereo not drawn) | -20% (inactive) | – |
| COCCCNc1nc2c(-c3cccc(C)c3)nnn2c2ccc(Cl)cc12 | – | 25.1 µM (active) |
| COC(=O)c1ccc(C(NC(=O)OCc2ccccc2)/C(C)=C/[C@@H](C)C(=O)NCc2ccc(OC)c(OC)c2)cc1 (stereo partly drawn) | -11.8% (inactive) | – |
| O=C(COC(=O)c1ccc(Br)o1)NC12CC3CC(CC(C3)C1)C2 | -19.7% (inactive) | – |
| Cc1ccc(Cn2c(=O)n(Cc3nc(-c4ccccc4)no3)c(=O)c3cc4c(cc32)OCO4)cc1 | 0.735% (inactive) | – |
| COc1ccccc1NC(=O)C(=O)c1cc(C)n(-c2ccccc2F)c1C | -19.1% (inactive) | – |
| NC1=CC(=O)C(=O)c2cccnc21 | – | 8.91 µM (active) |
